# Source: PubChem (National Center for Advancing Translational Sciences (NCATS))
# BAZ2B block: BAZ2B (human) inhibition | 360,000 tested, 4.4% active | AlphaScreen BAZ2B-H3K14Ac peptide displacement | Potency, µM (top dose mostly 114 µM), without a hit: at the top dose activity change, negative = inhibition, actives largely listed as inhibitors; further: on the % scale 0 is the no-effect control and ±100 the full control effect; nearly all actives have a fitted effect of over 60% in size
#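 Protein-peptide AlphaScreen: BAZ2B 50 nM, b-H3K14Ac 50 nM, 1x PBS pH 7.4 + 0.01% Tween-20. Preincubation 30 min RT; cpd 30 min RT (top 110 uM); beads 20 min RT, light-protected.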
# JMJD2A Tudor inh: inhibitors of human JMJD2A Tudor domain; AlphaScreen JMJD2A-Tudor / H3K4me3 peptide binding; 390,000 tested, 4.4% active; Potency, µM (titrated, usually from 114 µM), for the others: at the top dose activity change, negative = inhibition, actives largely listed as inhibitors; AID 504339; O75164; further: on the % scale 0 is the no-effect control and ±100 the full control effect; nearly all actives have a fitted effect of over 50% in size
# Target sequence (O75164 whole entry, looked up, the tested form may be a part): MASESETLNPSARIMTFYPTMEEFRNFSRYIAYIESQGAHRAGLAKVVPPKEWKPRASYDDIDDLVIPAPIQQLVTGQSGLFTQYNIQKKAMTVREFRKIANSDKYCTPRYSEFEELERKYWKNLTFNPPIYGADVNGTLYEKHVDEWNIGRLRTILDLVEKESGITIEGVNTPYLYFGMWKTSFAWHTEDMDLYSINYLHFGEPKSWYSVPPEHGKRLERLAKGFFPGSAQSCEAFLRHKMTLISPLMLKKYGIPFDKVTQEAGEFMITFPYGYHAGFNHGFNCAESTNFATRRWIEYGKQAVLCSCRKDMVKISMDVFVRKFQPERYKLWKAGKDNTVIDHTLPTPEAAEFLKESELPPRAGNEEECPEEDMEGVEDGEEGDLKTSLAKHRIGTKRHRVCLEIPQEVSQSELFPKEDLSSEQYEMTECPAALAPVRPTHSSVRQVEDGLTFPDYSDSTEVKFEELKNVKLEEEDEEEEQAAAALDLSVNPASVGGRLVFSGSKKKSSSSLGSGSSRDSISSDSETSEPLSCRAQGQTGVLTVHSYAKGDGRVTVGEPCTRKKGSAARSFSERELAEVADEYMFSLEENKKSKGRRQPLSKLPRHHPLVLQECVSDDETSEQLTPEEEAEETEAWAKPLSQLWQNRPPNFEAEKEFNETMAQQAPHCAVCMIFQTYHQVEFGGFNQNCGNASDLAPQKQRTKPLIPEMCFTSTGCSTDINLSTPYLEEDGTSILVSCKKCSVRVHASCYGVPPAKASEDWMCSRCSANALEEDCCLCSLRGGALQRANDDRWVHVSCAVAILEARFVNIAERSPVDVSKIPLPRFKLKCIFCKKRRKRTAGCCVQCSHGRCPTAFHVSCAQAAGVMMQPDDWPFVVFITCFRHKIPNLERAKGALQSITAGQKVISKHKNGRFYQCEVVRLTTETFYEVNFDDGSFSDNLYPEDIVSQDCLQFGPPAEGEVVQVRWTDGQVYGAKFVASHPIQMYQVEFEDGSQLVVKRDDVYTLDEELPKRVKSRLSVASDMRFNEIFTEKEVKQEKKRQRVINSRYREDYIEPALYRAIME
# HP1b binding inh: inhibitors of HP1-beta chromodomain binding to methylated histone tails | AlphaScreen HP1-beta / biotin-H3K9me3 peptide binding | Potency, µM (top dose mostly 114 µM), for inactives: at the highest dose activity change, negative = inhibition, actives largely listed as inhibitors | 390,000 tested, 0.56% active | AID 540317; further: nearly all actives have a fitted effect of over 70% in size
#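 AlphaScreen: HP1-beta (50 nM) preformed 30 min with biotin-H3(1-18)K9me3 peptide (50 nM) in PBS pH 7.4, 0.01% Tween-20. Compound added for 30 min at RT, then streptavidin donor/nickel chelate acceptor beads (10 ug/mL) for 30 min.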
# PLK1 PBD block: blocks phosphopeptide binding to human PLK1 polo-box domain; 360,000 tested, 2.8% active; Potency, µM, for the others: max response, negative = inhibition, usual class: inhibitors; Plk1 PBD binding of FITC phosphopeptide, fluorescence polarization; further: series mostly up to about 57 µM; on the % scale 0 is the no-effect control and ±100 the full control effect; nearly all actives have a fitted effect of over 65% in size
# G9a inh: blocks human histone lysine methyltransferase G9a; 350,000 tested, 8.8% active; Potency, µM (top dose mostly 102 µM), for the others: at the highest dose activity, negative = inhibition, usual class: inhibitors; G9a H3K9 monomethylation, AlphaScreen, 2 h; Q96KQ7; further: on the % scale 0 is the no-effect control and ±100 the full control effect; nearly all actives have a fitted effect of over 75% in size
#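 Quantitative HTS format: methyltransferase activity on a biotin-tagged H3K9 peptide is measured by AlphaScreen, using a rabbit anti-monomethyl-H3K9 antibody with streptavidin donor and anti-IgG acceptor beads. Final levels are 20 nM enzyme, 500 nM peptide, 20 uM SAM; 2 h RT.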
# VDR inhibitor: inhibitors of human vitamin D receptor; P11473; VDR-SRC2-3 peptide fluorescence polarization, 2 h; Potency, µM, inactives show max response, negative = inhibition, usual class: inhibitors; 400,000 tested, 0.93% active; AID 504847; further: on the % scale 0 is the no-effect control and ±100 the full control effect
#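 Signal is fluorescence polarization, reporting how far test compounds block the interaction of VDR with the SRC2-3 coregulator peptide after a 2 h room-temperature incubation.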
# * = called active by the depositor; ? = inconclusive; . = no result given; [ ] = another dose, or the depositor's remark. Hits are enriched below; roughly 11% of the tested compounds scored in any of these assays. The call rests on the fitted dose curve; in most records, active means well fitted curve in the direction sought with a large enough effect; inconclusive means small, poorly fitted or top-dose-only effect, or another doubt; inactive means no such curve, though single readings can be large; an effect the other way counts as inactive or inconclusive. Potency means the concentration at half of the fitted maximal effect.
SMILES,BAZ2B block,JMJD2A Tudor inh,HP1b binding inh,PLK1 PBD block,G9a inh,VDR inhibitor
COc1cc(/C=C2\C(=N)N3N=C(S(C)(=O)=O)SC3=NC2=O)cc(OC)c1OCCOc1ccc(C)cc1,?,?,-6.3%,21.2µM*,-24.3%,?
Cc1ccc(C(=O)Nc2c(-c3cccs3)nc3cc(C)ccn23)cc1,13.6%,-7.1%,23.8%,-3.1%,4.1%[59 µM],-8.4%
COc1ccccc1N1CCN(C(=O)CSc2ncnc3scc(-c4ccccc4)c23)CC1,-27.8%,?,-20.5%,15µM*,12.5%[59 µM],?
O=C(Nc1nc(-c2cccs2)cs1)c1ccco1,-28.0%,-16.9%,16.0%,?,?,-13.4%
COc1cccc(CN2CCNC(=O)C2CC(=O)N2CCCCO2)c1OC (stereo not given),0.4%,1.0%,51.9%,-2.2%,70.8µM*,-10.2%
CCNC(=O)/C=C1\NC(C)(C)Cc2c1ccc1ccccc21,-35.6%,-22.7%,1.1%,-1.1%,11.2µM*,-13.5%
CC(C)c1ccc(NC(=O)Cc2c(C(=O)O)n(C)c3ccccc23)cc1,-5.9%,-10.5%,6.6%,-7.0%,11.0%,-16.1%
CCN(CC(=O)Nc1ccccc1C(F)(F)F)C(=O)CSCc1ccc(C)cc1,11.7%,-9.6%,5.5%,-11.8%,2.0%,-2.7%
COc1ccc2nc(C)cc(Nc3ccc(C(=O)O)cc3)c2c1,4.6%,-1.3%,69.2%,-7.2%,21.5%[2.33 µM],-4.2%
CC(Sc1ccc2c(c1)OCCO2)C(=O)Nc1ccc(N2CCOCC2)cc1 (stereo not given),-10.2%,-7.3%,23.6%,?,50.1µM*,?
Cc1c(P(=S)(c2ccccc2)c2ccccc2)[n+]2ccccc2n1CCc1ccccc1,.,-21.8%,.,.,.,.
Cc1ccc(C(C)C)c(OCC(=O)Nc2ccc3c(c2)nc(CN2CCCC2)n3C)c1,11.2µM*,?,19.9%,-22.0%,44.7µM*,-16.7%
CCCCCCNC(=O)CC(NS(=O)(=O)c1ccc(NC(C)=O)cc1)C(C)C (stereo not given),1.6%,-2.9%,44.0%,-7.8%,39.8µM*,-7.6%
Cc1cc(SCNC(=O)c2ccccc2)nc(C(C)C)n1,-6.8%,9.2%,30.2%,23.8µM*,31.6µM*,-28.3%
c1ccc(-c2nc(NCC3CCCO3)c3oc4ccccc4c3n2)cc1 (stereo not given),-8.8%,-14.4%,44.2%,-2.8%,44.7µM*,-1.1%
CCC(=O)Nc1cccc(-c2nnc(SCC(=O)c3ccccc3)n2C)c1,.,39.8µM*,?,26.7µM*,?,-12.3%
Cc1cc(C)n2c(Nc3ccc4c(c3)OCCO4)c(-c3ccccn3)nc2n1,.,.,.,-6.1%,.,.
COc1ccc(C2=NN(S(C)(=O)=O)C(c3cn(-c4ccccc4)nc3-c3cccs3)C2)cc1 (stereo not given),-26.0%,-19.8%,7.9%,.,1.1%[59 µM],10.8%
Cc1oc2ccc(O)c(CN3CCOCC3)c2c1C(=O)c1ccc(Cl)cc1,-38.6%,-13.5%,2.9%,3.1%,?,-7.2%
Cc1ccc(CN2CCN(/N=C/c3cccs3)CC2)cc1,44.7µM*,-25.2%[57.1 µM],?,-8.4%,?,-12.3%
CC1CCCC(NC(=O)CN2C(=O)NC(c3ccccc3)(c3ccccc3)C2=O)C1C (stereo not given),-38.5%,-15.8%,21.3%,-12.4%,-41.2%,19.1%
O=C(Nc1ccc2c(c1)C(=O)NC2=O)c1ccc(S(=O)(=O)N2CCCC2)cc1,-8.0%,-23.4%,26.2%,?,0.7%,-9.9%
CCOc1ccc2nc(/N=C/c3nc(-c4ccc(Br)cc4)oc3O)sc2c1,14.4%,-18.6%,?,18.3%,13.7%,-3.4%
COC(=O)c1ccc(C(=O)OC)c(NC(=O)COC(=O)C2CC2C)c1 (stereo not given),5.5%,-1.6%,46.2%,-5.2%,6.3%[12.7 µM],-1.5%
CCCn1c(N)c(C(=O)CSc2nnnn2-c2ccc(O)cc2)c(=O)n(C)c1=O,9.6%,-6.9%,32.9%,-4.5%,-4.1%[59 µM],9.2%
SMILES,BAZ2B block,JMJD2A Tudor inh,HP1b binding inh,PLK1 PBD block,G9a inh,VDR inhibitor
O=S(=O)(c1ccccc1)c1nc(-c2cccs2)oc1SCc1ccccc1Cl,-10.2%,8.9%,41.9%,.,-25.3%[59 µM],4.1%
COCCNC(=O)C1CCN(Cc2cccc(OCc3ccccc3)c2)CC1,?,0.794µM*,?,-10.4%,22.1%[0.501 µM],-20.7%
O=C1C[C@H](c2ccc3ccccc3c2)N1S(=O)(=O)c1ccccc1[N+](=O)[O-],.,-28.3%,38.9%,.,.,-19.1%
Cc1ccc2nc(-c3ccc(C)o3)c(Nc3ccc4c(c3)OCCO4)n2c1,?,?,6.6%,.,4.47µM*,-9.0%
CCN1C(=O)C(Cc2nc3ccccc3c(=O)n2-c2ccc(OC)cc2)c2cc(C)ccc21 (stereo not given),?,?,2.2%,.,?,5.0%
CCN(c1cccc(C)c1)C(CNS(=O)(=O)c1ccccc1)c1ccccc1 (stereo not given),-37.7%,-35.9%,-2.4%,.,-5.4%[59 µM],-6.8%
CCCCNS(=O)(=O)c1ccc2nc(SCC(=O)c3ccc(C#N)cc3)[nH]c2c1,0.3%,-34.6%,0.5%,-24.3%,31.6µM*,-0.4%
COC(=O)c1sc(NC(=O)c2ccco2)nc1C,-3.4%,-8.1%,20.3%,-4.2%,26.0%,-3.0%
C=C(C)[C@@H]1CC=C(CO)CC1,.,-18.6%,18.9%,?,.,-8.7%
S=c1nc(-c2ccc(Br)cc2)[nH]c2ccccc12,2.8%,-9.6%[11.4 µM],21.7%,11.9µM*,.,?
Cc1cc(C)c2c(=O)c(C#N)coc2c1,3.6%,2.7%,74.8%,16.8µM*,.,-0.7%
COc1ccc(/C=C2\SC(=O)N(CCNC(=O)Cc3coc4cc(C)ccc34)C2=O)cc1OC,-38.1%,-27.8%,10.4%,-10.8%,10µM*,25.7%
Cc1ccccc1CN1CCN(C(=O)c2cc(-c3ccncc3)nc3ccccc23)CC1,?,?,-13.1%,-14.2%,35.5µM*,-25.5%
CCOC(=O)CN1C(=O)S/C(=C/c2ccc(C)o2)C1=O,-38.6%,-21.8%,1.0%,11.4%,31.6µM*,-22.8%
CCOc1ccc(NC(=O)CC2C(=O)N(CC)C(=S)N2CCNC(C)=O)cc1 (stereo not given),3.6%,-6.6%,13.3%,-3.8%,-5.8%,6.4%
CCCc1nnc(NC(=O)Cc2coc3ccc(C(C)C)cc23)s1,-1.6%,-9.0%,20.0%,.,-3.4%[59 µM],0.6%
Cc1nn(-c2ccccc2)c(C)c1/C=N/n1c(-c2ccncc2)n[nH]c1=S,?,?,10.6%,-12.1%,2.24µM*,-10.4%
CCOC(=O)N1CCN(C(=O)CCc2nc3sc4c(c3c(=O)[nH]2)CCCC4)CC1,-3.1%,-1.1%,25.1%,4.7%,16.6%,8.3%
Cc1cc(C(=O)N2CCCC(C)(C(=O)NS(=O)(=O)C3CC3)C2)nn1C(C)(C)C (stereo not given),.,.,.,-2.8%,.,.
Cc1cccc(Nc2nnc(SCC(=O)c3ccc(Br)s3)s2)c1C,-35.6%,-12.5%,25.6%,-27.2%,4.47µM*,-7.8%
CN(/C=C1/C(=O)CNC1=O)CCO,16.0%,-9.8%[11.4 µM],-11.0%,16.8µM*,?,?
